# Source: PubChem BioAssay AID624255 (Broad Institute, 2012)
# Among all 77,000 compounds or so, about 4,600 (6%) were called active. About 1% were inconclusive and are not listed.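 Rule for the calls: active = mean inhibition above about 93%, with at least 55% of replicates each passing it (limit read from the data, passing the limit was not always enough); inconclusive = only one of those two conditions holds; inactive = neither condition holds.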 This excerpt belongs to a sample that is enriched for actives.
# Assay: growth inhibition of T. cruzi in host fibroblasts – cell-based, beta-gal Tulahuen parasites, NIH3T3 host, luminescence, primary screen (AID 624255)
# Settings: T. cruzi beta-gal in NIH3T3, GalScreen luminescence, 90 h; at 8.34 µM; stronger effect = higher value
row,Compound,inhibition
1,CCNC(=O)[C@H]1[C@H](CO)[C@H]2Cn3c(cccc3=O)[C@H]2N1C(=O)C1CCCC1,-9.09% (inactive)
2,C[C@H](CO)N1C[C@H](C)[C@@H](CN(C)Cc2cccnc2)Oc2ncc(/C=C/c3ccccc3)cc2C1=O,12.8% (inactive)
3,CCCNC(=O)[C@@H]1[C@@H](CO)[C@@H]2Cn3c(cccc3=O)[C@H]1N2C(=O)Nc1cc(F)ccc1F,81.1% (inactive)
4,CC(C)CC#Cc1ccc2c(c1)O[C@H](CN(C)C(=O)c1cccnc1)[C@@H](C)CN([C@H](C)CO)S2(=O)=O,78.2% (inactive)
5,CCNC(=O)C[C@@H]1CC[C@@H]2[C@@H](COc3ccc(NC(=O)Nc4ccccc4F)cc3C(=O)N2C)O1,19.6% (inactive)
6,O=S(=O)(Cc1ccccc1)NCC[C@@H]1CC[C@@H](NS(=O)(=O)c2ccccc2)[C@@H](CO)O1,-0.486% (inactive)
7,O=C(Nc1ccc(F)cc1)N[C@H]1CC[C@H](CCn2cc(-c3ccc(F)cc3)nn2)O[C@@H]1CO,-16.9% (inactive)
8,O=C(Nc1ccccc1)N1CCCCN2[C@H](CO)[C@@H](c3ccc(C#Cc4ccccn4)cc3)[C@H]2C1,108% (active)
9,COc1cccc(S(=O)(=O)Nc2ccc3c(c2)[C@H]2C[C@H](CC(=O)NCc4ccc(Cl)cc4)O[C@H](CO)[C@H]2O3)c1,159% (active)
10,C[C@H](CO)N1C[C@H](C)[C@@H](CN(C)S(=O)(=O)c2ccccc2F)Oc2ncc(C#Cc3ccccc3F)cc2C1=O,112% (active)
11,CC(C)(O)C#Cc1ccc([C@H]2[C@H]3CN(C(=O)c4ccncc4)CCCCN3[C@H]2CO)cc1,22% (inactive)
12,C[C@H]1CN([C@@H](C)CO)C(=O)c2cccc(NC(=O)Nc3ccccc3)c2O[C@H]1CN(C)S(=O)(=O)c1ccc(F)cc1,-95% (inactive)
13,COCC(=O)N1CC[C@H]2[C@H](CO)Nc3ccc(-c4ccc(C(=O)N(C)C)cc4)cc3[C@H]21,90.6% (inactive)
14,O=C(C[C@H]1CC[C@@H](NC(=O)c2ccncc2)[C@@H](CO)O1)Nc1ccccc1,19.5% (inactive)
15,CC(C)NC(=O)N(C)C[C@H]1OCCCC[C@H](C)Oc2ccc(NS(=O)(=O)c3ccc(Cl)cc3)cc2C(=O)N([C@@H](C)CO)C[C@H]1C,-6.73% (inactive)
16,COCC(=O)Nc1ccc2c(c1)C(=O)N(C)[C@H]1CC[C@H](CC(=O)Nc3ccccc3)O[C@H]1CO2,43.2% (inactive)
17,C[C@@H]1CN([C@@H](C)CO)C(=O)c2cc(NS(=O)(=O)c3cn(C)cn3)ccc2O[C@@H](C)CCCCO[C@@H]1CN(C)Cc1ccncc1,-84.1% (inactive)
18,O=C([C@@H]1[C@@H](CO)[C@@H]2Cn3c(ccc(-c4ccccc4)c3=O)[C@H]1N2CCC(F)(F)F)N1CCCCC1,1.28% (inactive)
19,CC=Cc1ccc2n(c1=O)C[C@H]1[C@H](CO)[C@@H](C(=O)NCC3CC3)N(Cc3nccs3)[C@@H]21 (mixture of isomers),-71.1% (inactive)
20,CO[C@H]1CC[C@@H]2CCOc3c(C#N)cccc3C(=O)N(C)C[C@H](C)C(=O)N(C)C[C@H]1O2,30.6% (inactive)

row,Compound,inhibition
1,CO[C@@H]1CN(C)C(=O)c2ccc(NS(=O)(=O)c3ccc(C)cc3)cc2OC[C@@H](C)N(Cc2nccs2)C[C@H]1C,41.1% (inactive)
2,O=C(C1CC1)N1CCCCN2[C@H](CO)[C@H](c3ccc(-c4cccc(F)c4)cc3)[C@H]2C1,95.6% (active)
3,Cc1ccc(S(=O)(=O)Nc2ccc3c(c2)C(=O)N([C@H](C)CO)C[C@H](C)[C@@H](CN(C)Cc2ccccc2)OCCCC[C@H](C)O3)cc1,38.8% (inactive)
4,O=C(c1ccncc1)N1CCCCN2[C@H](CO)[C@H](c3ccc(-c4ccccc4)cc3)[C@H]2C1,103% (active)
5,CC(C)C#Cc1ccc([C@H]2[C@@H](CO)N3CCCCN(C(=O)Nc4ccccc4)C[C@H]23)cc1,49.6% (inactive)
6,Cn1cnc(S(=O)(=O)N2CCCCN3[C@H](CO)[C@@H](c4ccc(-c5ccc(F)cc5)cc4)[C@@H]3C2)c1,11.8% (inactive)
7,COc1ccccc1C#Cc1cnc2c(c1)C(=O)N([C@@H](C)CO)C[C@@H](C)[C@@H](CN(C)C(=O)CN(C)C)O2,-91.1% (inactive)
8,COc1cccc(-c2cnc3c(c2)C(=O)N([C@H](C)CO)C[C@H](C)[C@H](CN(C)S(=O)(=O)c2cccc(F)c2)O3)c1,62.3% (inactive)
9,N#Cc1ccc(-c2ccc3c(c2)[C@@H]2[C@@H](CCN2C(=O)Cc2ccncc2)[C@@H](CO)N3)cc1,108% (active)
10,CS(=O)(=O)N1CCCCN2[C@@H](CO)[C@@H](c3ccc(Br)cc3)[C@@H]2C1,-42.1% (inactive)
11,C[C@@H]1CN([C@@H](C)CO)S(=O)(=O)c2ccc(-c3ccc(F)cc3)cc2O[C@H]1CN(C)C(=O)c1ccccc1F,84.8% (inactive)
12,C[C@H]1CN([C@@H](C)CO)C(=O)c2cc(C3=CCCC3)cnc2O[C@@H]1CN(C)C(=O)c1ccccc1,-4.66% (inactive)
13,COc1ccc(NC(=O)N(C)C[C@@H]2OCCCC[C@H](C)Oc3ccc(NS(=O)(=O)c4c(C)noc4C)cc3C(=O)N([C@@H](C)CO)C[C@@H]2C)cc1,52.5% (inactive)
14,CC(C)NC(=O)N1[C@H](C#N)[C@H](c2ccc(C#CC3CCCCC3)cc2)[C@H]1CO,107% (active)
15,O=C(C1CCC1)N1CC[C@H]2[C@H](CO)Nc3ccc(-c4cccc(F)c4)cc3[C@H]21,92.4% (inactive)
16,C[C@@H]1CCCCO[C@H](CN(C)S(=O)(=O)c2ccc(Cl)cc2)[C@@H](C)CN([C@H](C)CO)C(=O)c2cc(NC(=O)Nc3ccc4c(c3)OCO4)ccc2O1,82.9% (inactive)
17,C[C@@H](NC(=O)C[C@@H]1C[C@H]2c3cc(NC(=O)C4CCC4)ccc3O[C@H]2[C@@H](CO)O1)c1ccccc1,-32.2% (inactive)
18,COCC(=O)N1C[C@@H]2[C@H](c3ccccc31)[C@@H](CO)N2C(=O)C1CC1,65.2% (inactive)
19,CCCNC(=O)C[C@@H]1CC[C@@H]2[C@H](COc3ccc(NC(=O)C4CCOCC4)cc3C(=O)N2C)O1,47.3% (inactive)
20,CNC[C@H]1Oc2cc(C#Cc3ccccn3)ccc2S(=O)(=O)N([C@H](C)CO)C[C@@H]1C,92.5% (inactive)

row,Compound,inhibition
1,Cc1ccccc1S(=O)(=O)Nc1ccc2c(c1)C(=O)N(C)[C@H]1CC[C@@H](CC(=O)O)O[C@H]1CO2,13.1% (inactive)
2,C[C@H](CO)N1C[C@H](C)[C@H](CN(C)S(C)(=O)=O)Oc2ncc(C3=CCCCC3)cc2C1=O,47.7% (inactive)
3,OC[C@@H]1[C@H](c2ccc(C#CC3(O)CCCC3)cc2)[C@H]2CN(Cc3cncnc3)CCCCN12,101% (active)
4,CO[C@H]1CN(C)C(=O)c2ccc(NS(C)(=O)=O)cc2OC[C@@H](C)N(C(=O)c2ccc3c(c2)OCO3)C[C@@H]1C,22.5% (inactive)
5,COc1cccc(-c2ccc3n(c2=O)C[C@@H]2[C@@H](CO)[C@H](C(=O)N4CCCCC4)N[C@H]32)c1,13.4% (inactive)
6,COc1cccc(NC(=O)N[C@@H]2CC[C@H](CC(=O)NCc3ccccn3)O[C@H]2CO)c1,-39.2% (inactive)
7,O=C(NC[C@@H]1[C@@H](c2ccccc2)[C@@H](CO)N1Cc1ccccn1)C1CCC1,31.9% (inactive)
8,C[C@H](CO)N1C[C@H](C)[C@@H](CN(C)C(=O)c2ccncc2)Oc2ncc(-c3ccncc3)cc2C1=O,4.66% (inactive)
9,COc1cccc(C#Cc2ccc([C@@H]3[C@H](C#N)N[C@H]3CO)cc2)c1,101% (active)
10,CC=Cc1ccc2n(c1=O)C[C@@H]1[C@@H](CO)[C@H](C(=O)N3CCc4ccccc4C3)N(C(=O)C3CCC3)[C@H]21 (mixture of isomers),39.9% (inactive)
11,O=C(Nc1ccc(C(F)(F)F)cc1)N[C@@H]1CC[C@@H](CCNC(=O)c2ccccc2F)O[C@H]1CO,57.5% (inactive)
12,C[C@@H]1CN([C@H](C)CO)C(=O)c2cc(NS(=O)(=O)c3ccccc3)ccc2O[C@@H](C)CCCCO[C@@H]1CN(C)C(=O)CCC(F)(F)F,-2.2% (inactive)
13,CCCC#Cc1ccc2c(c1)O[C@H](CN(C)C(=O)C1CCCCC1)[C@H](C)CN([C@H](C)CO)S2(=O)=O,68.4% (inactive)
14,CO[C@@H]1CN(C)C(=O)c2ccc(NS(=O)(=O)c3cn(C)cn3)cc2OC[C@H](C)N(CCC(F)(F)F)C[C@@H]1C,40.1% (inactive)
15,CN(C)C(=O)[C@H]1[C@H](CO)[C@H]2Cn3c(ccc(-c4ccc(F)cc4)c3=O)[C@H]2N1C(=O)c1ccccn1,32.7% (inactive)
16,COc1ccc(S(=O)(=O)Nc2ccc3c(c2)C(=O)N([C@@H](C)CO)C[C@H](C)[C@@H](CN(C)Cc2ccc(C(F)(F)F)cc2)O3)cc1,105% (active)
17,CC(C)CC#Cc1ccc2c(c1)O[C@@H](CN(C)C(=O)c1ccccn1)[C@@H](C)CN([C@H](C)CO)S2(=O)=O,74.4% (inactive)
18,CNC[C@@H]1OCCCC[C@@H](C)Oc2ccc(NS(C)(=O)=O)cc2C(=O)N([C@H](C)CO)C[C@@H]1C,4.76% (inactive)
19,O=C(CN1CCOCC1)N1CCCCN2[C@@H](CO)[C@H](c3ccc(/C=C/c4ccccc4)cc3)[C@@H]2C1,102% (active)
